These results are taken from ChEMBL document CHEMBL3988442, “University of Dundee, Small-Polar-MMV Screening Library” (2021).

Hit rate of the full screen: of about 48,000 compounds, about 13,000 (27%) showed an effect of 50% or more. The list shows a part of the results.

This test has as its system Wolbachia pipientis. The test is described as follows: Anti-Wolbachia Cell-Based Screen. Type of test: functional. Set-up: scale not given: in the data most compounds retested in dose-response had high values. Particulars: 5 µM.
On to `Cc1cnn(Cc2cc(F)ccc2F)c1NC(=O)NC1CC1`, for which the “Percent Effect” value is -2.224%.
Turning to `N#Cc1ccc(N2CCCC3(CCN(c4cccnc4)CC3)C2)cc1.O=C(O)C(F)(F)F`, the “Percent Effect” value was 32.72%.
For `COc1ccc(OCc2cc(C(=O)N3CCC(O)CC3)n[nH]2)c(Cl)c1` the value was 8.523%.
Take `COCCCN1CCN(c2ncnc3nc(C)cc(C)c23)CC1`: the “Percent Effect” value turned out to be -12.49%.
With `Cn1cc(CCCNC(=O)NCC(O)c2ccsc2)cn1` (stereo not drawn), the “Percent Effect” value is -8.721%.
With `NC(=O)N1C[C@@H]2CN(C(=O)c3ccco3)C[C@@H]2C1`, the “Percent Effect” value is -28.89%.
As to `COCC(=O)N1CCN(Cc2cc(-c3ccncc3)nn2C)CC1`, the “Percent Effect” value was determined as 92.41%.
In the case of `CCc1oc(C(=O)N2CCC(N(CC)C(C)=O)C2)cc1CN(CC)CC` (stereo not drawn), the “Percent Effect” value worked out at 93.17%.
As to `c1cncc(OC2CCN(CCn3cc4ccccc4n3)CC2)c1`, the “Percent Effect” value came out at 92.09%.
As to `Cc1cccc(CN2CC3(CCN(Cc4ccco4)CC3)OCC2=O)n1.O=C(O)C(F)(F)F.O=C(O)C(F)(F)F`, the “Percent Effect” value was 121.1%.
Consider `CNC(=O)CC1CC2(CCN(Cc3nccs3)CC2)c2ccccc21.O=C(O)C(F)(F)F` (stereo not drawn), for which the “Percent Effect” value is given as -2.085%.
Consider `Cc1n[nH]c(C2CN(C(=O)c3ccon3)CCO2)n1` (stereo not drawn), for which the “Percent Effect” value is -8.521%.
Consider `Cc1ccsc1[C@@H]1CCN(C(=O)CCc2cc(O)no2)C[C@H]1O`, for which the “Percent Effect” value was 2.962%.
For `O=C(c1c2c(NCC3CC3)ncnc2n2ccccc12)N1CCCC1` the value was 17.48%; for `COc1cccc(-n2cc(-c3ccnc(NC(CO)C(C)C)n3)cn2)c1` (stereo not drawn), 8.395%; for `CN(C)C(=O)Cc1ccc(NCc2nccn2C)cc1`, -22.63%.
As to `O=C(c1ccccc1)C1CCN(Cc2cc3c(cc2O)CCC3)CC1`, the “Percent Effect” value is -3.001%.
For `Cc1cccc(C(C(=O)NCC2(O)CCCCC2)N(C)C)c1` (stereo not drawn) the value was -2.512%; for `N#Cc1ccc(NCCNc2ccc(C(F)(F)F)cn2)nc1`, -10.16%.
For `CS(=O)(=O)N[C@@H]1COC[C@@H]2CN(Cc3ccoc3)C[C@@H]21`, the “Percent Effect” value was 104.1%.
`Cn1cc(CN2CCc3ncnc(N4CCCC4)c3CC2)cn1`: the “Percent Effect” value is reported as 6.266%.
For `CC(=O)N1CCC(Cc2cccc(-c3ccnn3C)n2)CC1` the value was 116.5%; for `Cn1cc(C(=O)Nc2cc(F)ccc2OCC2CCCO2)ccc1=O` (stereo not drawn), 100.3%.
In the case of `Cc1nnc(CN2CCOC(c3ccc(Cl)c(Cl)c3)C2)o1` (stereo not drawn), the “Percent Effect” value is given as 7.568%.
`O=C(NCC1CC1)c1nc2c(o1)CN(CC1CC1)C2.O=C(O)C(F)(F)F`: the “Percent Effect” value is -8.922%.
As for `COc1ccncc1NC(=O)C1(c2ccccc2)CC1`, the “Percent Effect” value is on record as -4.467%.
For `CCC(C)(CC(=O)OC)NCc1c(C)noc1C` (stereo not drawn), the “Percent Effect” value is -10.12%.
For the compound `O=C1OCCN1CCNc1ncc2c(n1)CCN2c1ccccc1`, the “Percent Effect” value stood at 15.29%.
Regarding `CCNC(=O)N(C)C(c1ccccc1)c1ccccn1` (stereo not drawn), the “Percent Effect” value was 96.55%.
Take `Cl.Cn1ccnc1N1CCN(C(=O)Cc2ccc(F)cc2)CC1`: the “Percent Effect” value was 9.363%.
Turning to `Cc1c(C(=O)NCC2CCN(Cc3ccco3)C2)[nH]c2ccccc12` (stereo not drawn), the “Percent Effect” value is 19.49%.
With `C[C@@H](CO)Nc1cc(-c2cn[nH]c2)ncn1`, the “Percent Effect” value worked out at 112.5%.
For the compound `CC(=O)c1cn(CC(=O)N2CCC(O)(CO)CC2)c2ccccc12`, the “Percent Effect” value is -13.61%.
Under `Cc1nc(N(C)C)ncc1C(=O)NCCc1csc(-c2ccncc2)n1` stands 10.36%; under `Cc1nc[nH]c1CN(C)CC1CCCN(CCc2ccc(Cl)cc2)C1` (stereo not drawn), -5.725%.
Turning to `CCC1=N[C@@]2(CC[C@@H]3CN(C(=O)NC(C)C)C[C@@H]32)C(=O)N1C`, the “Percent Effect” value was found to be -5.226%.
Under `O=C(C1CC2(CCNCC2)CN1)N1CCN(c2ccccc2)CC1` (stereo not drawn) stands -0.8952%.
For `CC(C)CCNC(=O)C(c1cccc(F)c1)N(C)C` (stereo not drawn) the value was -2.485%; for `c1cnn(CC2CN(Cc3nnc(C4CC4)o3)CCO2)c1` (stereo not drawn), 144.3%; for `CCc1cnc(CN(C)C(C)C(=O)N2CCc3ccccc3C2)s1` (stereo not drawn), -7.357%.
Under `CNc1nc(CNC(=O)Nc2ccccc2SC)cs1` stands 0.4301%.
On to `CC(NC(=O)N(C)C1CC1)c1ccc(Oc2cccnc2)c(F)c1` (stereo not drawn), for which the “Percent Effect” value is 100.6%.
Consider `Cc1csc([C@@H]2C[C@@H]3CCN(C(=O)c4cc(C)on4)C[C@H]3O2)n1`, for which the “Percent Effect” value is listed as 1.11%.
Under `COc1ccc(Oc2ncccc2NC(=O)N2CCOCC2)cc1` stands 2.048%.
As for `Cc1cccc(COC[C@H]2CC[C@H]3[C@H](CCN3Cc3ccco3)O2)n1`, the “Percent Effect” value is 105.2%.
Under `COC(=O)c1cc(C(=O)N2CCCCCC2)n(-c2ccccc2)n1` stands -9.69%.
For `CC(=O)N1CCC2(CCN(C(=O)c3ccc(Cl)c(C(F)(F)F)c3)CC2)C1` the value was -5.245%.
As for `CC(=O)N1CCC(NC2(Cc3cc(CC(C)C)on3)COC2)CC1`, the “Percent Effect” value was found to be 8.31%.
Take `Cc1ccc(NC(=O)CN2CCCNC2=O)c(SC(F)(F)F)c1`: the “Percent Effect” value is recorded as -6.443%.
Regarding `Cc1cc(CN2CCCC(Cn3cncn3)C2)on1` (stereo not drawn), the “Percent Effect” value was 123.2%.
In the case of `O=c1cc(N2CCOCC2)cnn1CCc1ccc(F)cc1`, the “Percent Effect” value was -9.338%.
Turning to `CC(C(=O)N1CCOCC1)N1CCc2cncnc2C1` (stereo not drawn), the “Percent Effect” value is given as 24.13%.
Under `Cc1cccc(C(=O)N2CCC(Cc3cnc4[nH]ccc4c3)CC2)n1` stands -6.998%.
Turning to `CCCC(=O)NC1CCCN(C(=O)c2ccc(C)nc2)C1` (stereo not drawn), the “Percent Effect” value was -3.666%.
For `CNC(=O)c1cc2c(nc1N(C)C)CCN(S(=O)(=O)CC(C)C)CC2.O=C(O)C(F)(F)F` the value was -14.6%.
For the compound `COc1cccc(-c2cnc3n2CCC32CCN(C(C)=O)CC2)c1`, the “Percent Effect” value turned out to be 0.6434%.
On to `CN(C)C(=O)c1cc(NC(=O)N2CCCC(C(F)(F)F)C2)ccn1` (stereo not drawn), for which the “Percent Effect” value was -9.482%.
In the case of `CCC(Oc1ccc(N(C)S(C)(=O)=O)cc1)C(=O)N(C)C` (stereo not drawn), the “Percent Effect” value came to -17.11%.
Take `CN1CC(c2cc(O)nc(NCc3ccc(Cl)cc3)n2)CC1=O` (stereo not drawn): the “Percent Effect” value stood at 70.24%.
Regarding `CCOc1ccccc1C(=O)NS(=O)(=O)c1ccc2c(c1)OCCCO2`, the “Percent Effect” value was -4.596%.
For the compound `CCn1nccc1CNC(=O)C(C)n1cc2c(n1)c(C)nn2C` (stereo not drawn), the “Percent Effect” value is on record as 13.18%.
Regarding `CC(=O)N1CCN([C@@H]2CCC[C@@H](NC(=O)c3cccnc3)[C@H]2O)CC1`, the “Percent Effect” value was found to be 122.9%.
Turning to `COc1ccc(CN(C)CC2(O)CCNC2)cc1` (stereo not drawn), the “Percent Effect” value was 119.3%.
For the compound `O=C(NCC1CCN(Cc2ccsc2)CC1)NC1CC1`, the “Percent Effect” value is reported as 4.525%.
For `O=C(O)C(F)(F)F.O=C(O)[C@]12CCCN(CC3CCOC3)C[C@H]1CN(c1ncccn1)C2` (stereo partly drawn) the value was 119%; for `O=C(NC[C@]1(O)CN(Cc2ccc(F)cc2)C[C@H]1O)c1ccccn1`, 127.5%; for `CN1CC(NC(=O)CCOc2cccc(Cl)c2)CC1=O` (stereo not drawn), -1.154%.
Under `CC(C)NC(=O)C[C@H]1[C@H]2CN(C(=O)Cc3ccccn3)C[C@@H]12.O=C(O)C(F)(F)F` stands 0.3737%; under `NC(=O)C1=NC2=NS(=O)(=O)c3ccccc3N2N1Cc1ccccc1Cl`, -9.423%.
In the case of `FC(F)(F)Oc1ccc(CN2CCCC(n3cncn3)C2)cc1` (stereo not drawn), the “Percent Effect” value is 13.2%.
On to `Cn1ncc2c1C(COCC1CC1)CN(CC1CC1)C2` (stereo not drawn), for which the “Percent Effect” value is reported as 3.494%.
Take `c1cc(-c2c[nH]c([C@@H]3COCCN3C3CCOCC3)n2)ccn1`: the “Percent Effect” value is reported as -2.86%.
Under `CC(C)(C)c1ccn(C2(C(=O)O)CCN(c3nccc(N)n3)CC2)n1` stands -5.25%.
For `O=C(Cc1ccsc1)N1CCC(O)(CN2CCc3ccccc3C2)C1` (stereo not drawn) the value was 104.8%; for `COc1c(CNC2CCN(c3ncccn3)CC2)c(C)nn1C`, 109.2%.
On to `Cc1noc(CCCC(=O)N(CC2CCOC2)C2CC2)n1` (stereo not drawn), for which the “Percent Effect” value is given as -3.8%.
For `Cc1[nH]c2ccccc2c1-c1ccnc(N[C@H](CO)CC(C)C)n1` the value was 64.61%; for `COc1cccc(-n2c(C)cc(C(=O)NS(C)(=O)=O)c2C)c1`, -4.667%; for `COCC(=O)N1CCN(Cn2nc(C)c(Br)c2C)CC1`, 100.8%.
On to `O=c1cc(-c2ccccc2)nc2n1CCCCC2`, for which the “Percent Effect” value came to 110.3%.
For the compound `O=C(NCC1(N2CCOCC2)CCSC1)Nc1ccncc1` (stereo not drawn), the “Percent Effect” value is reported as -3.46%.
Under `CCc1nc(CN2CCN(c3ncnc4cc(F)ccc34)CC2)no1` stands -16.98%; under `Cc1ncc(CNC(=O)Cc2ccc(Cl)cc2)c(C2CCCN2C)n1` (stereo not drawn), -6.333%.
`CC(C)CCNc1nnc(C(C)C)s1`: the “Percent Effect” value is -2.433%.
Under `Cc1cc(NCC(=O)N(C)Cc2cccs2)c(C(N)=O)cc1F` stands 8.297%.
As for `CC(c1cccc(Cl)c1)N(C)CCS(=O)(=O)CCC(N)=O` (stereo not drawn), the “Percent Effect” value is 6.991%.
Consider `CN(C)c1nccc(N2CCO[C@H]3CN(Cc4nccn4C)C[C@H]32)n1.O=C(O)C(F)(F)F`, for which the “Percent Effect” value is listed as 90.41%.
As to `Cn1c(C2CCCCN2C(=O)CN2CCCC2=O)nc2ccccc21` (stereo not drawn), the “Percent Effect” value is 3.336%.
With `O=C(c1ccnn1-c1ccc2ccccn12)N1CCCC1`, the “Percent Effect” value is on record as 84.68%.
For the compound `Cc1ccc2c(c1)c(CNC(=O)C1CCN(C(=O)C3CC3)CC1)nn2C`, the “Percent Effect” value is -8.87%.
For the compound `CCNC(c1ccc(C)cc1)c1cccnc1` (stereo not drawn), the “Percent Effect” value is listed as 100.9%.
Under `CCN(C(C)=O)c1nc(CN2CCCC2Cn2cncn2)cs1` (stereo not drawn) stands 93.1%; under `CN(c1nc(CSc2nnc(Cn3cncn3)o2)cs1)C1CC1`, -4.174%; under `Cc1noc(C)c1C(=O)N1CCC2(CCc3ccccc3C(=O)N2)C1` (stereo not drawn), 127.4%.
For `Cc1nc(C)c(C(=O)N2CCC(Nc3cccnc3)CC2)s1` the value was 6.028%; for `Fc1cnc(N2CCc3nnc(COc4ccccn4)n3CC2)nc1.O=C(O)C(F)(F)F`, 2.887%; for `Cc1cnn(CC2CN(CC(=O)N(C)Cc3cccs3)CCO2)c1` (stereo not drawn), -3.9%.
Under `O=C(NCc1ccc(F)cc1)NCC1(N2CCOCC2)CCSC1` (stereo not drawn) stands -10.73%.
